PubChem BioAssay (Tox21)
Inconclusive results are not listed. Where a call stands in place of a potency, no number is given. Unmarked numbers belong to inactive results. The source made the active and inactive calls. Unless noted, calls follow the shape of the dose curve; as a rule, active = well fitted curve in the direction sought with a large enough effect in the repeat runs; inconclusive = weak or mixed curves; inactive = no such curve, though single readings can be large; an effect the other way counts as inactive or inconclusive.

How the values were obtained:
[1] = qHTS assay to identify small molecule agonists of the vitamin D receptor (VDR) signaling pathway - cell viability counter screen (AID 743224); also: series mostly up to about 63 µM; nearly all actives have a fitted effect of over 50% in size
Procedure, shortened: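 Counter screen run in the same wells as the VDR-bla reporter assay: CellTiter-Glo luminescence, 30 min at room temperature, after 16 h compound treatment at 37C of cells pre-plated for 4 h.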

[2] = qHTS assay to identify small molecule agonists of the NFkB signaling pathway (AID 1159509; active = well fitted curve in the direction sought with a large enough effect in the signal ratio in the repeat runs, not every such curve was filed as active; the % refers to the signal ratio; also: series mostly up to about 61 µM)
Procedure, shortened: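 Pathway activation was measured in ME-180 cells stably expressing beta-lactamase under NF-kB response element control. Substrate cleavage was read as the 460/530 nm emission shift after 5 hr compound incubation.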

[3] = qHTS assay to identify small molecule agonists of the NFkB signaling pathway - cell viability counter screen (AID 1159515; calls by dose curve; also: series mostly up to about 61 µM; nearly all actives have a fitted effect of over 55% in size)
Procedure, shortened: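 Read by CellTiter-Glo luminescence (30 min, room temperature) in the wells also used for the beta-lactamase FRET read. ME-180 NFkB-bla cells at 2,000 per well were plated overnight, then exposed to compound for 5 hr at 37 C.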

[4] = qHTS assay to identify small molecule agonists of the endoplasmic reticulum stress response signaling pathway (AID 1159516; active = well fitted activation curve with a large enough effect in the signal ratio in the repeat runs, not every such curve was filed as active; the % refers to the signal ratio)
Procedure, shortened: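 Ratiometric FRET readout (405 nm excitation; 460 and 530 nm emission) of a beta-lactamase gene driven by the ER stress response element, after 2 hr substrate loading. HeLa ESRE-bla cells were seeded overnight and treated with compounds for only 5 hr at 37 C.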

[5] = qHTS assay to identify small molecule agonists of the endoplasmic reticulum stress response signaling pathway - cell viability counter screen (AID 1159517; calls by dose curve; also: series mostly up to about 61 µM; nearly all actives have a fitted effect of over 50% in size)
Procedure, shortened: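 ESRE-bla HeLa cells (1,500/well) were plated overnight at 37 C and exposed to compounds for 5 hr. After the 2 hr beta-lactamase substrate read, CellTiter-Glo went into the same wells, and luminescence was read after 30 min at room temperature.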

[6] = qHTS assay to identify small molecule antagonists of the retinoid-related orphan receptor gamma (ROR-gamma) signaling pathway - cell viability counter screen (AID 1159520); also: nearly all actives have a fitted effect of over 50% in size
Procedure, shortened: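 Cytotoxicity was read from cellular ATP (CellTiter-Glo luminescence) after 16 hr at 37 C with 1 uM doxycycline induction. The inducer was added 2 hr after compound transfer to Tet-on ROR gamma CHO cells.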

[7] = target: Nuclear receptor ROR-gamma (Homo sapiens) (UniProt P51449); assay: qHTS assay to identify small molecule antagonists of the retinoid-related orphan receptor gamma (ROR-gamma) signaling pathway (AID 1159521; also: nearly all actives have a fitted effect of over 50% in size; also: potency is read from the fitted curve at half-maximal effect)
Procedure, shortened: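 Cells were plated, rested 4 h at 37 C, exposed to compounds for 2 h, then given 1 uM final doxycycline hyclate to induce RORγ expression. After 16 h, ONE-Glo luminescence from the ROR response element reporter was measured.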

[8] = qHTS assay to identify small molecule agonists of the AP-1 signaling pathway - cell viability counter screen (AID 1159525; calls by dose curve; also: nearly all actives have a fitted effect of over 55% in size)
Procedure, shortened: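 Intracellular ATP by Cell Titer Glo luminescence (30 min, RT) in the same ME-180 AP-1-bla wells after the 5 h compound exposure at 37 °C. Normalised to tetra n-octyl ammonium bromide and DMSO controls.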

[9] = qHTS assay to identify small molecule agonists of the AP-1 signaling pathway (AID 1159526; calls by dose curve)
[10] = qHTS assay to identify small molecule agonists of the RXR signaling pathway - cell viability counter screen (AID 1159529)
Procedure, shortened: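 Steps: seed RXR-alpha-UAS-bla HEK 293T cells in assay medium containing 2% charcoal-stripped FBS; incubate 5 hr; add compounds in DMSO; incubate 16 hr at 37 C; after the bla read, add CellTiter-Glo and read luminescence at 30 min.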

[11] = qHTS assay to identify small molecule antagonists of the retinoid acid receptor (RAR) signaling pathway - cell viability counter screen (AID 1159551); also: nearly all actives have a fitted effect of over 35% in size
Procedure, shortened: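 Cytotoxicity counter screen: ATP content quantified by CellTiter-Glo luminescence in C3RL4 cells treated 6 hr at 37 C with compound and retinol (1 uM final). Cells plated at 1,000/well and cultured overnight before dosing.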

[12] = qHTS assay to identify small molecule antagonists of the retinoic acid receptor (RAR) signaling pathway (AID 1159552; also: nearly all actives have a fitted effect of over 50% in size)
Procedure, shortened: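 Retinol at 1 uM final stimulated RARE-luciferase expression in C3RL4 cells exposed to test compounds for 6 hr at 37 C. Reduced luminescence, read 30 min after detection reagent, indicated pathway antagonism.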

[13] = qHTS assay to identify small molecule agonists of the retinoic acid receptor (RAR) signaling pathway (AID 1159553); also: potency is read from the fitted curve at half-maximal effect
Procedure, shortened: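 Luminescence was measured 30 min after luciferase reagent addition at room temperature. Before that, C3RL4 reporter cells (1,000 per well, plated overnight) were treated with compound for 6 hr at 37 C and 5% CO2.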

[14] = qHTS assay to identify small molecule antagonists of the vitamin D receptor (VDR) signaling pathway - cell viability counter screen (AID 743225); also: nearly all actives have a fitted effect of over 50% in size
Procedure, shortened: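 HEK293T VDR-bla; cpd + 1a,25-(OH)2D3 3 nM final, 16 h 37C/5% CO2; B/G FRET substrate 2 h RT; then CellTiter-Glo 30 min RT, luminescence.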

[15] = qHTS assay to identify small molecule antagonists of the estrogen related receptor (ERR) signaling pathway - cell viability counter screen (AID 1224818);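 also: series mostly up to about 46 µM; viability measured after 17.5 h of compound exposure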
Procedure, shortened: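 Cytotoxicity counter screen: fluorescence from CellTiter-Fluor, added after 17.5 h compound exposure at 37 C and read 30 min later. ERR cell line seeded at 2,000 cells/well, preincubated 6 h before dosing.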

[16] = qHTS assay to identify small molecule antagonists of the estrogen related receptor signaling pathway with the pleiotropic PPARgamma coactivator (PGC) cell viability counter screen (AID 1224822; also: series mostly up to about 46 µM)
Procedure, shortened: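 Viability counter-screen read by fluorescence intensity after 30 min with CellTiter-Fluor at 37 C; PGC/ERR reporter cells were exposed to compounds for 17.5 h at 37 C following a 6 h preincubation.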

Compound | Potency [1] | outcome [2] | outcome [3] | outcome [4] | Potency [5] | Potency [6] | Potency [7] | Potency [8] | outcome [9] | Potency [10] | Potency [11] | Potency [12] | Potency [13] | outcome [14] | outcome [15] | outcome [16]
N#Cc1ccncc1 | inactive | inactive | inactive | inactive | inactive | inactive | inactive | inactive | inactive | inactive | inactive | inactive | inactive |  |  | 
ClC(Br)Br | inactive | inactive | inactive | inactive | inactive | inactive | inactive | inactive | inactive | inactive | inactive | inactive | inactive | inactive |  | 
CC(COc1ccc(Oc2ccccc2)cc1)Oc1ccccn1 (configuration not stated) | inactive | inactive | inactive | inactive | inactive | inactive | inactive | inactive | inactive | inactive | inactive | inactive |  |  |  | 
O=[N+]([O-])c1cccc2cccnc12 | inactive | inactive | inactive | inactive | inactive | inactive | inactive | inactive | inactive | inactive | inactive | inactive | inactive | inactive |  | 
O=c1oc2ccccc2c(O)c1C1CCCc2ccccc21 (configuration not stated) | inactive | inactive | inactive | inactive | inactive | inactive | 48.6 µM (active) | inactive | inactive | inactive | inactive | inactive | inactive | inactive |  | 
O=C(Cc1ccccc1)OCc1ccccc1 | inactive | inactive | inactive | inactive | inactive | inactive | inactive | inactive | inactive | inactive | inactive | inactive | 61.6 µM (active) | inactive |  | 
CCC#N | inactive | inactive | inactive | inactive | inactive | inactive | inactive | inactive | inactive | inactive | inactive | inactive |  | inactive |  | 
CCCSC(=O)Cl | inactive | inactive | inactive | inactive | inactive | inactive | inactive | inactive | inactive | inactive | inactive | inactive | inactive | inactive |  | 
O=C(N[C@H]1CN2CCC1CC2)c1cc2ccoc2cn1 | inactive | inactive | inactive | inactive | inactive | inactive | inactive | inactive | inactive | inactive | inactive | inactive | inactive | inactive |  | 
CNC(=O)Oc1ccc(N(C)C)c(C)c1 | inactive | inactive | inactive | inactive | inactive | inactive | inactive | inactive | inactive | inactive | inactive | inactive | inactive |  |  | 
Cc1ncsc1CCCl | inactive | inactive | inactive | inactive | inactive | inactive | inactive | inactive | inactive | inactive | inactive |  |  | inactive | inactive | inactive
CC1CCCCC1NC(=O)Nc1ccccc1 (configuration not stated) | inactive | inactive | inactive | inactive | inactive | inactive | inactive | inactive | inactive | inactive | inactive | inactive |  | inactive |  | 
CC(C)(C)OC(=O)c1ncn2c1[C@@H]1CCCN1C(=O)c1c(Br)cccc1-2 |  | inactive | inactive | inactive | inactive | inactive | inactive | inactive | inactive | inactive | inactive | inactive |  |  |  | 
CC1(C)COP(Oc2ccccc2)OC1 | inactive | inactive | inactive | inactive | inactive | inactive | inactive | inactive | inactive | inactive | inactive | inactive | inactive | inactive |  | 
O=[N+]([O-])c1ccc2c3c(cccc13)CC2 | inactive | inactive | inactive | inactive | inactive | inactive | inactive | inactive | inactive | inactive | inactive | inactive | inactive | inactive |  | 
CCCSP(=O)(OCC)Oc1ccc(Br)cc1Cl (configuration not stated) |  | inactive | inactive | inactive | inactive | inactive | inactive | inactive | inactive | inactive | inactive | inactive | inactive | inactive |  | 
O=NN1CCCCC1 |  | inactive | inactive | inactive | inactive | inactive | inactive | inactive | inactive | inactive | inactive |  |  | inactive |  | 
CC(C)CC(N(C)C)C1(c2ccc(Cl)cc2)CCC1 (configuration not stated) | inactive | inactive | inactive | inactive | inactive | inactive | inactive | inactive | inactive | inactive | inactive |  |  |  |  | 
Fc1ccc(C2(Cn3cncn3)OC2c2ccccc2Cl)cc1 (configuration not stated) |  | inactive | inactive | inactive | inactive | inactive | inactive | inactive | inactive |  | inactive | inactive | inactive |  |  | 
